The test in a line: anaerobic choline-dependent bacterial growth inhibition – minimal medium, absorbance (AID 1963822). The following applies: Gram-negative bacterium anaerobic choline minimal medium.
[1] abbreviates: measured here: choline growth z-score, timepoint 1, stronger effect = lower value.

The whole screen tested about 55,000 compounds, of which about 90 (0.2%) were called active. No rule for the calls is given here. The sample as a whole holds a higher share of actives than the screen did.

On to `CCOc1ccc(CNC(=O)C2(NS(=O)(=O)c3cccc4cccnc34)CCCCC2)cc1`, for which the z-score was 0.35 (inactive) (stronger effect = lower value) and 0.16 under setting [1].
As to `Cc1ccc(-n2nc(N3CCCN(C(=O)C4CCC4)CC3)ccc2=O)cc1C`, the z-score by setting is: (stronger effect = lower value) -0.57 (inactive); under setting [1], 1.18.
Taken in the same sequence, the figures for `Cc1cc(C)nc(SCCn2c(N3CCC(C)CC3)nc3c2c(=O)[nH]c(=O)n3C)n1` were 0.25 (inactive) and 0.24.
Regarding `CC(C)c1ccc(N2C(=O)c3cc4ccsc4n3CC2(C)C(=O)NC2CCCC2)cc1` (stereo not given), the z-score is 0.43 (inactive) (stronger effect = lower value) and 0.35 under setting [1].
For `COc1ccc(CN2CCCC2c2cc(C)on2)cc1CN1CCOCC1` (stereo not given) the same measures were -1.52 (inactive) and -0.66.
Consider `COc1ccc(-c2cc3nc(C)cc(N4CCOCC4)n3n2)cc1OC`, for which the z-score was 0.32 (inactive) (stronger effect = lower value) and -0.41 under setting [1].
For `Cc1ccc2c(c1)OCC(=O)N2CC(=O)O` the same measures were -1.28 (inactive) and -1.54.
For `CC(C)NC(=O)Cc1csc(NC(=O)C2CC2)n1` the same measures were 0.37 (inactive) and -0.55.
For `O=C(CN1C(=O)CSc2ccc(S(=O)(=O)N3CCCC3)cc21)Nc1cccnc1` the same measures were 0.64 (inactive) and 0.19.
As for `CCOC(=O)C1CCCN(C(=O)Cn2c(=O)c3ccccc3n3c(=S)sc(-c4ccccc4)c23)C1` (stereo not given), the z-score is 0.91 (inactive) (stronger effect = lower value) and 0.36 under setting [1].
Taken in the same sequence, the figures for `O=C(CN(Cc1ccccc1)S(=O)(=O)c1ccc(Br)cc1)N1CCN(c2ccc(F)cc2)CC1` were 0.95 (inactive) and 0.76.
In the case of `CCCCC(=O)Nc1cc(N2CCn3c(nc4ccccc43)C2)ccc1C`, the z-score was -0.54 (inactive) (stronger effect = lower value) and 0.09 under setting [1].
Taken in the same sequence, the figures for `O=C(Cn1cccc1-c1nc(-c2ccc(Cl)cc2)cs1)NCc1ccc2c(c1)OCO2` were 0.32 (inactive) and -0.44.
For `O=C(COc1ccccc1)Nc1noc(-c2ccccc2)n1` the same measures were -2.24 (inactive) and -0.92.
Regarding `O=S(=O)(c1ccc2c(c1)CCCC2)N1CCC2(CC1)Nc1cc(F)ccc1-n1cccc12`, the z-score is, setting by setting: (stronger effect = lower value) -0.8 (inactive); under setting [1], -0.36.
For `Cc1nc(N2CCCC2)ncc1C(=O)N1CCCCC1` the same measures were 0.92 (inactive) and -0.25.
Taken in the same sequence, the figures for `O=C(Nc1ccc2c(c1)OCCO2)c1cccc(Oc2ccnc(-c3ccc(F)cc3)n2)c1` were -0.1 (inactive) and 0.77.
Taken in the same sequence, the figures for `Cc1ccc2c(Cl)c(C(=O)Nc3onc4c3CCCC4)sc2c1` were 0.44 (inactive) and 0.27.
Regarding `Cc1cn(C)c(CC(=O)NC2CCN(Cc3ccccc3)CC2)c1C(=O)O`, the z-score by setting is: (stronger effect = lower value) -0.86 (inactive); under setting [1], 0.19.
For `COc1cccc(CSc2nc3c(-c4ccccc4)c[nH]c3c(=O)[nH]2)c1` the same measures were 0.44 (inactive) and -0.28.
Turning to `Cc1ccc(C)c(Cn2cccc(S(=O)(=O)N3CCCC3)c2=O)c1`, the z-score (stronger effect = lower value) was 1.03 (inactive) and the z-score under setting [1] was 0.96.
Taken in the same sequence, the figures for `O=S(=O)(c1ccc2c(c1)-c1oncc1CO2)N1CCN(C(c2ccccc2)c2ccccc2)CC1` were 0 (inactive) and -0.77.
For `CCOc1cc(-c2noc(CCCC(=O)Nc3cccnc3)n2)ccc1OC` the same measures were -0.11 (inactive) and -0.21.
For the compound `Cc1noc2c1C(c1ccc(Cl)cc1)C1=C(CC(c3ccc(O)cc3)CC1=O)N2` (stereo not given), the z-score runs as follows: (stronger effect = lower value) -1.06 (inactive); under setting [1], 0.58.
Taken in the same sequence, the figures for `CCOc1ccc(N2CCCCn3c2nc2c3c(=O)n(CCC(C)C)c(=O)n2C)cc1` were -0.58 (inactive) and 0.29.
Taken in the same sequence, the figures for `COc1cccc(-c2nn(Cc3ccc(C)cc3)c(=O)c3noc(C)c23)c1` were 1.18 (inactive) and -0.21.
Taken in the same sequence, the figures for `CCCC(=O)Nc1cccc(OCc2cc(=O)n3ccccc3n2)c1` were 0.39 (inactive) and 0.6.
Consider `CC(=O)Nc1ccc(S(=O)(=O)N2CCN(Cc3nc4cccnc4n3-c3ccc(C)cc3)CC2)cc1`, for which the z-score was 0.91 (inactive) (stronger effect = lower value) and -0.17 under setting [1].
For `Cc1nn(CC(=O)NCCc2c[nH]c3ccccc23)c(=O)c2noc(C)c12` the same measures were -1.18 (inactive) and -0.02.
For `C=CCSc1n[nH]c(NC(C)=O)n1` the same measures were 0.76 (inactive) and 0.64.
For `CCCN(C)S(=O)(=O)c1c(C)[nH]c(-c2nnc(C3CCC3)o2)c1C` the same measures were 0.79 (inactive) and 0.59.
Regarding `CCOc1ccc(-c2cc(C(=O)Oc3ccc(OC)cc3)no2)cc1`, the z-score by setting is: (stronger effect = lower value) -0.02 (inactive); under setting [1], 0.37.
For `CCOC(=O)CC1=CC(SCC(=O)c2cc(C)ccc2C)=Nc2ccccc2N1` the same measures were 0.16 (inactive) and 0.19.
In the case of `COc1ccc(C2CC(c3c(O)n(C)c(=O)n(C)c3=O)=NN2)cc1` (stereo not given), the z-score runs as follows: (stronger effect = lower value) 0.56 (inactive); under setting [1], 0.56.
Taken in the same sequence, the figures for `COc1ccc(CSc2nccc3c2ccn3CC(=O)NCc2ccc3c(c2)OCO3)cc1` were 1.77 (inactive) and 1.27.
For `Cc1nn(-c2ccccc2)c2sc(C(=O)N3CCN(c4cccc(Cl)c4)CC3)cc12` the same measures were 0.97 (inactive) and 1.5.
For `CCN(CCCNC(=O)C1CCCN(C(=O)c2cccc(Cl)c2)C1)c1ccccc1` (stereo not given) the same measures were -1 (inactive) and -1.29.
For the compound `O=C(NC1CC1)C1CCCN(c2ccc3cc(S(=O)(=O)N4CCCCC4)ccc3n2)C1` (stereo not given), the z-score runs as follows: (stronger effect = lower value) -0.89 (inactive); under setting [1], -0.76.
For `COc1cccc(N2C(=O)c3cc(C)nn3CC2(C)C(=O)NCc2ccccc2)c1` (stereo not given) the same measures were 0.09 (inactive) and -0.96.
For `Cc1ccc(OCc2nc3c4ccccc4ncn3n2)cc1` the same measures were 0.29 (inactive) and 0.48.

The values are drawn from PubChem BioAssay AID1963822 (ICCB-Longwood Screening Facility, Harvard Medical School, 2024).
